Targets with a hit are over-represented here; the source holds about 7,900 in all. About 0.6% of all pairs of compound and target were hits. Unmarked numbers belong to inactive results.
What was measured:
Test in all cases: log2 fold change, soluble protein after heating vs DMSO (PISA); higher = thermal stabilisation; K562 cells, 10 uM, 30 min; active = over 0.2 and 3.5 SD of the protein, either way, in both replicates (recomputed)
[1] = compound: CN1CCN(CCOc2cc(OC3CCOCC3)c3c(Nc4c(Cl)ccc5c4OCO5)ncnc3c2)CC1 [saracatinib]
Outline: (§1)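 Soluble protein was defined as the supernatant after 21,000xg for 90 min. It came from K562 cells at 2×10^6 cells/mL given 10 μM compound for 30 min, heated in aliquots for 3 min across 48°C-58°C, pooled, and extracted in PBS with 0.5% NP-40 at 4°C, and was quantified by TMTpro 16plex LC-MS/MS with equalised channel sums. Thermal stability against control samples, from duplicates, is reported as log2 fold change.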

[2] = compound: CN1CCN(c2nc(C3=C(c4c[nH]c5ccccc45)C(=O)NC3=O)c3ccccc3n2)CC1 [sotrastaurin]
Outline: as §1

[3] = compound: CN1CC[C@H](c2c(O)cc(O)c3c(=O)cc(-c4ccccc4Cl)oc23)[C@H](O)C1 [alvocidib]
Outline: as §1

[4] = compound: CN1CCc2c(c3ccccc3n2Cc2ccc(C(=O)NO)cc2)C1 [Tubastatin A]
Outline: as §1

[5] = compound: CNC(=O)C1=CC=CC=C1NC2=NC(=NC=C2Cl)NC3=C(C=C(C=C3)N4CCOCC4)OC
Outline: as §1

[6] = compound: CNC(=O)c1ccc(Nc2ncc(C(F)(F)F)c(NCc3nccnc3N(C)S(C)(=O)=O)n2)cc1 [defactinib]
Outline: as §1

[7] = compound: CNCc1ccc(-c2[nH]c3cc(F)cc4c3c2CCNC4=O)cc1 [rucaparib]
Outline: as §1

[8] = compound: CNc1nc(-c2ccc3c(N)n[nH]c3c2)cc(N2C[C@@H](C(=O)NC3CCCCC3)CC[C@H]2C)n1
Outline: as §1

[9] = compound: COC(=O)N[C@@H](C)CNc1nccc(-c2cn(C(C)C)nc2-c2cc(Cl)cc(NS(C)(=O)=O)c2F)n1 [encorafenib]
Outline: as §1

[10] = compound: COC(=O)[C@H](CCSC)NC(=O)C1=C(C=C(C=C1)NC[C@H](CS)N)C2=CC=CC=C2
Outline: as §1

Chain of UniProt Q14203 (Q14203 whole entry, looked up): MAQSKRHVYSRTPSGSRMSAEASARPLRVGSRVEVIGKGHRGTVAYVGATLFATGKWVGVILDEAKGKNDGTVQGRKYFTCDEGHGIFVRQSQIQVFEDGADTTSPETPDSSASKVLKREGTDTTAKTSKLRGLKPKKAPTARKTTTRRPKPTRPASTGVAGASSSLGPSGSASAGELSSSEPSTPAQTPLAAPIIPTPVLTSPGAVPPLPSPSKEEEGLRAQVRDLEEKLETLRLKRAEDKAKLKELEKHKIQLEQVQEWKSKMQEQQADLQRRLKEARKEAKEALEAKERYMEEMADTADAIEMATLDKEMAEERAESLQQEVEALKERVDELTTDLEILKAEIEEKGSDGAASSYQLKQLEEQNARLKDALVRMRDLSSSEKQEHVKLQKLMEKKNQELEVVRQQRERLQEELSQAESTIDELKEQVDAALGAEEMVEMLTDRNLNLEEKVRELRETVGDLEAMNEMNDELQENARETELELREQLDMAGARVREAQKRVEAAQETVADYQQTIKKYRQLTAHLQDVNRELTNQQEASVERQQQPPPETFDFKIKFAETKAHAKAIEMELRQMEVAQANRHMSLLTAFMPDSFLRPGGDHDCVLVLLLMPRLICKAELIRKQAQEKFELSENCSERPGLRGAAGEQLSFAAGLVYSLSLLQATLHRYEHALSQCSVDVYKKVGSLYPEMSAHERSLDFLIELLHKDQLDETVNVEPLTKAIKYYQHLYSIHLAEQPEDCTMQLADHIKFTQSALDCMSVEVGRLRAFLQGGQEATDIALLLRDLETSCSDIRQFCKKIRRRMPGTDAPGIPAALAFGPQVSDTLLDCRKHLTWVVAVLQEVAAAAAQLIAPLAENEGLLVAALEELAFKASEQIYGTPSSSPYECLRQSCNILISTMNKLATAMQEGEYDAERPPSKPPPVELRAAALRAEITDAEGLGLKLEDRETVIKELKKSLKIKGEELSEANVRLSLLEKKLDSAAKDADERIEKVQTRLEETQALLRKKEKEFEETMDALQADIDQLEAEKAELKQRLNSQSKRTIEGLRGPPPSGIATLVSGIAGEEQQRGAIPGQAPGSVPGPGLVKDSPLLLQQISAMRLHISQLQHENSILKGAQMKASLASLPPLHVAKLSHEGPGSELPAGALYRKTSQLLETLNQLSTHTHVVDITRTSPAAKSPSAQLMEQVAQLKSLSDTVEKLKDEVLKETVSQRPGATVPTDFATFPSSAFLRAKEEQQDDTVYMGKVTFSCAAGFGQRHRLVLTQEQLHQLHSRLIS
Chain of UniProt Q96KP1 (Q96KP1 whole entry, looked up): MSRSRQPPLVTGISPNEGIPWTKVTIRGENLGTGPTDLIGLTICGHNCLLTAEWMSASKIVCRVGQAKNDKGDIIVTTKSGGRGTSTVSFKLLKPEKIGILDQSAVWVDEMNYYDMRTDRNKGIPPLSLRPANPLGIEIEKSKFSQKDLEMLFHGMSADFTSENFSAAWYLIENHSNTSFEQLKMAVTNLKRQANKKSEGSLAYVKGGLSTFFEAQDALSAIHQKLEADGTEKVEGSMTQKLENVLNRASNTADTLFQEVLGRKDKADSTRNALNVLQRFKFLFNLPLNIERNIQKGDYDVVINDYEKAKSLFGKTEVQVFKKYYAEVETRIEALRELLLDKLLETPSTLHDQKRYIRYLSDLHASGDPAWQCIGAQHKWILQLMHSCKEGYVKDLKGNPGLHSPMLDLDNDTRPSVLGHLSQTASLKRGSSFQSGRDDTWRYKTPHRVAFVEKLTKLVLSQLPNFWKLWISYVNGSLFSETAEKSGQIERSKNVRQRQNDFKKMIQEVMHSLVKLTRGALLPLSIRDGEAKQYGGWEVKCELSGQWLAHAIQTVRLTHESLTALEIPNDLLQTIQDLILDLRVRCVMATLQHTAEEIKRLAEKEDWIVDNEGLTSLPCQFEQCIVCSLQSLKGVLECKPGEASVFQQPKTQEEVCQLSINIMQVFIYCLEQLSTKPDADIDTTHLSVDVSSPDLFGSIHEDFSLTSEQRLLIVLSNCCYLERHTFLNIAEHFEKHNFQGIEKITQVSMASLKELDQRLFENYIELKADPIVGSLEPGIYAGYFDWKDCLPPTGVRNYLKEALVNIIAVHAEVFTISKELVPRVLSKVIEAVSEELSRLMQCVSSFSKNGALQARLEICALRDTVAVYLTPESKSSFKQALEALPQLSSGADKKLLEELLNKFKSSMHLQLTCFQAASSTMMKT
Chain of UniProt Q9H467 (Q9H467 whole entry, looked up): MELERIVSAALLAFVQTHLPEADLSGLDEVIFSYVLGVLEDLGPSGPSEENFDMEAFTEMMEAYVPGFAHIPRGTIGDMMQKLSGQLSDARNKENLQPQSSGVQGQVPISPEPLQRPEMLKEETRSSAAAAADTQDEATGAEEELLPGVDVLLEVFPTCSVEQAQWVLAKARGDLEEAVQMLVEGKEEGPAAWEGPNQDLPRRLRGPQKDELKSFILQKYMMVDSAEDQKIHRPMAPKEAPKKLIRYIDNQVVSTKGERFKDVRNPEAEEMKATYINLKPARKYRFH
Chain of UniProt Q9NVR5 (Q9NVR5 whole entry, looked up): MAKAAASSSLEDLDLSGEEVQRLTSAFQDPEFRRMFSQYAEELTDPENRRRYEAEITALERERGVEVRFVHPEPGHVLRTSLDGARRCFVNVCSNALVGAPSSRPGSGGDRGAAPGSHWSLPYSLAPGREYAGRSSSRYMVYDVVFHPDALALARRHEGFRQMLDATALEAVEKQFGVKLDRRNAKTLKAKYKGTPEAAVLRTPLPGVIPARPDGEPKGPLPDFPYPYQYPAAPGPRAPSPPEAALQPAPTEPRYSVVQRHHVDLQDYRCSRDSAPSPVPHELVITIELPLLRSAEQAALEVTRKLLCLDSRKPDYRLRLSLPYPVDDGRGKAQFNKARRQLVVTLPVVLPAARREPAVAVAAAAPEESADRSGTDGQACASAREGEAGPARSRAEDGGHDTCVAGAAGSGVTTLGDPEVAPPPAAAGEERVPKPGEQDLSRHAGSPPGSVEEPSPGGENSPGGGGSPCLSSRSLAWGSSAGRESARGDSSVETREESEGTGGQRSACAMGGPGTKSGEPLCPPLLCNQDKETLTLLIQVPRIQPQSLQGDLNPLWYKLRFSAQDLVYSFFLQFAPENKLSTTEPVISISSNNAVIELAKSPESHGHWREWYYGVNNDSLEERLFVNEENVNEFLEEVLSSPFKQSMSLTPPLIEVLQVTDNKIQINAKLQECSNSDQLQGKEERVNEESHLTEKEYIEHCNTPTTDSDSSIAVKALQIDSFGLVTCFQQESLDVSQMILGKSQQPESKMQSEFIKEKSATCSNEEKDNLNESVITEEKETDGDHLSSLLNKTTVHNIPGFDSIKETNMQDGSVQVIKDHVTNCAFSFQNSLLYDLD
Chain of UniProt P17844 (P17844 whole entry, looked up): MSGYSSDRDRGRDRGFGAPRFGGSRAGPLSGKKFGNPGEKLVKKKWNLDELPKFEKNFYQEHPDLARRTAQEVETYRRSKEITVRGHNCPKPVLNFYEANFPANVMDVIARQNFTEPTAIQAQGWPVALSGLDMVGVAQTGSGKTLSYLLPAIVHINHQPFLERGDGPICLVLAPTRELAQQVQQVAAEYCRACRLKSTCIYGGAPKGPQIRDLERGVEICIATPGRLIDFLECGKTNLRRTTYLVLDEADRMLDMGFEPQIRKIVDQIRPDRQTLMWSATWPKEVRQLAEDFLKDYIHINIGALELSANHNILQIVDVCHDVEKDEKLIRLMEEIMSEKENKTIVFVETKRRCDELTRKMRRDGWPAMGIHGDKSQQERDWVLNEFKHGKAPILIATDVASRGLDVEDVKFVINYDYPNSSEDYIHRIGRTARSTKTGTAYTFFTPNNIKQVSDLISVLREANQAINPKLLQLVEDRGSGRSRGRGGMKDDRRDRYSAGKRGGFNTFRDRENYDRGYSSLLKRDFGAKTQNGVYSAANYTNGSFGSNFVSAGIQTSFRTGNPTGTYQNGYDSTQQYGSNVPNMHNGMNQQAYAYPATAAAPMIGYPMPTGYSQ
Chain of UniProt O75477 (O75477 whole entry, looked up): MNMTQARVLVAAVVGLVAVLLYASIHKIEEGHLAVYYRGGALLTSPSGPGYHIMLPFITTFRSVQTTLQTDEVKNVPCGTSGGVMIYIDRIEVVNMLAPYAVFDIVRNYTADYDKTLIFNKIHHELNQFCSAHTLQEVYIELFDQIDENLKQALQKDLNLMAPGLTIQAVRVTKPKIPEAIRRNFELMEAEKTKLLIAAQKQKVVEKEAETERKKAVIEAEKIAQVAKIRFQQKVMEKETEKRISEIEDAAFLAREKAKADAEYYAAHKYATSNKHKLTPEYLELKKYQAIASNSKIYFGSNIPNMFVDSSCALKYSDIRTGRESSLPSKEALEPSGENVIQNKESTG
Chain of UniProt Q96CS3 (Q96CS3 whole entry, looked up): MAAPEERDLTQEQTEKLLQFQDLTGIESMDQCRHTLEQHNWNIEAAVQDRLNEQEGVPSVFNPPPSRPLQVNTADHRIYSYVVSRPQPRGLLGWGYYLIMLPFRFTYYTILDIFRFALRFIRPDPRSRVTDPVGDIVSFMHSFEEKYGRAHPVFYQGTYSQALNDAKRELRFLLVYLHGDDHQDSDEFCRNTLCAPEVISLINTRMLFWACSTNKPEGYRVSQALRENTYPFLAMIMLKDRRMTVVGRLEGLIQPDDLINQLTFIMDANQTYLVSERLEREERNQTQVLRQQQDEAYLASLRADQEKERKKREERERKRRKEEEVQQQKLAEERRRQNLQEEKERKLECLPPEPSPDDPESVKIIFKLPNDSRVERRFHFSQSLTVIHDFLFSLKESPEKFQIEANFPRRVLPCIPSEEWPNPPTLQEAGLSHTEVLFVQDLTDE

Target | log2 fold change [1] | log2 fold change [2] | log2 fold change [3] | log2 fold change [4] | log2 fold change [5] | log2 fold change [6] | log2 fold change [7] | log2 fold change [8] | log2 fold change [9] | log2 fold change [10]
DIP2A (UniProt Q14689) | 0.082 | 0.054 | -0.095 | -0.094 | 0.034 | -0.059 | 0.1 | -0.009 | 0 | 0.077
DAG1 (UniProt Q14118) | -0.033 | 0.1 | -0.026 | -0.021 | -0.093 | -0.032 | -0.014 | 0.052 | 0.002 | 0.007
DMXL1 (UniProt Q9Y485) | 0.014 | 0.001 | -0.068 | -0.011 | -0.065 | -0.035 | 0.076 | -0.017 | 0.043 | -0.047
EXOC8 (UniProt Q8IYI6) | -0.015 | -0.196 | -0.031 | -0.012 | 0.056 | -0.069 | 0.016 | 0.112 | 0.094 | -0.047
EIF4A1 (UniProt P60842) | -0.029 | -0.138 | -0.088 | 0.049 | -0.03 | -0.116 | 0 | 0.012 | 0.071 | -0.05
EXOC2 (UniProt Q96KP1) | -0.058 | -0.214 | -0.01 | 0.044 | 0.064 | -0.096 | 0.136 | -0.004 | 0.126 | -0.085
DCTN1 isoform 4 (UniProt Q14203) | -0.126 | -0.159 | -0.083 | 0.079 | -0.056 | -0.037 | 0.227 | 0.074 | 0.083 | -0.068
ERLIN1 (UniProt O75477) | 0 | -0.072 | 0.023 | 0.029 | -0.06 | 0.028 | 0.072 | -0.004 | 0.105 | -0.024
DYRK1A isoform 2 (UniProt Q13627) | -0.046 | 0.022 | -0.135 | 0.058 | -0.264 (active) | 0.03 | 0.036 | 0.029 | 0.014 | -0.021
DSN1 (UniProt Q9H410) | 0.032 | -0.042 | -0.164 | 0.082 | -0.031 | -0.146 | 0.076 | 0.016 | 0.02 | 0.029
DBN1 isoform 3 (UniProt Q16643) | 0.121 | 0.001 | -0.044 | -0.094 | -0.042 | -0.06 | 0.041 | -0.011 | 0.097 | -0.033
DDX27 (UniProt Q96GQ7) | -0.104 | -0.088 | 0.209 | 0.09 | -0.035 | 0.651 | 0.255 | -0.017 | 0.124 | 0.057
EIF2S3 (UniProt P41091) | -0.016 | 0 | 0.057 | -0.006 | -0.02 | 0.114 | 0.124 | 0.033 | 0.04 | -0.002
EXOSC10 (UniProt Q01780) | -0.091 | 0.199 | 0.092 | 0.143 | -0.073 | 0.015 | 0.101 | 0.022 | -0.327 | 0.123
FAF2 (UniProt Q96CS3) | -0.084 | -0.048 | -0.053 | -0.008 | 0.021 | -0.011 | 0.015 | 0.021 | 0.036 | 0
EXOC7 (UniProt Q9UPT5) | 0.024 | -0.218 | -0.039 | 0.029 | -0.04 | -0.06 | -0.01 | -0.077 | 0.006 | -0.047
FAM50A (UniProt Q14320) | 0.11 | -0.119 | -0.064 | 0.029 | 0.056 | -0.203 | -0.027 | 0.08 | 0.055 | -0.023
FADS1, A0A0A0MR51 | 0.013 | -0.061 | -0.086 | 0.15 | 0.112 | -0.022 | 0.005 | 0.027 | 0.004 | 0
DLD (UniProt P09622) | 0.055 | 0.015 | 0.026 | -0.029 | 0.008 | 0.01 | -0.041 | -0.023 | -0.011 | 0.047
DDX5 (UniProt P17844) | -0.055 | -0.206 | -0.07 | 0.041 | 0.025 | -0.206 | -0.075 | -0.021 | 0.14 | -0.085
DNAAF2 (UniProt Q9NVR5) | 0.048 | 0 | -0.065 | -0.042 | 0.01 | -0.142 | 0.031 | -0.033 | 0.026 | 0.043
FADS3 (UniProt Q9Y5Q0) | 0.035 | 0.037 | -0.051 | -0.061 | 0.026 | 0.048 | 0.024 | -0.079 | 0.02 | 0.026
DHX16 (UniProt O60231) | 0.024 | -0.037 | -0.045 | -0.001 | -0.042 | -0.035 | -0.027 | 0.028 | 0.019 | -0.013
DNAJB12 (UniProt Q9NXW2) | 0.022 | 0.068 | -0.006 | -0.006 | 0.024 | -0.03 | 0.079 | -0.011 | -0.018 | -0.021
DNAJC1 (UniProt Q96KC8) | -0.02 | -0.028 | -0.012 | 0.018 | 0.046 | 0.004 | 0.03 | -0.011 | 0.003 | 0.005
CUEDC2 (UniProt Q9H467) | -0.003 | -0.045 | -0.089 | 0.197 | -0.036 | -0.067 | -0.033 | -0.338 (active) | 0.071 | 0.016
ESYT1 isoform 2 (UniProt Q9BSJ8) | -0.148 | -0.208 | -0.05 | 0.031 | -0.034 | -0.043 | 0.154 | 0.099 | 0.175 | -0.099
EXOC1 (UniProt Q9NV70) | 0.013 | -0.249 | -0.04 | 0.038 | -0.002 | -0.074 | 0.172 | 0.066 | 0.06 | -0.081
DFFB (UniProt O76075) | 0.017 | 0.052 | -0.038 | 0.07 | 0.009 | 0.024 | 0.049 | -0.016 | -0.019 | 0.033
EHBP1L1 (UniProt Q8N3D4) | -0.065 | -0.082 | -0.049 | 0.098 | -0.002 | -0.089 | 0.1 | -0.008 | 0.127 | -0.017

— the supplement of paper PMC10849652
